Assay outcomes as filed in PubChem.
A selection: hits, their analogues and other compounds. The true share with any hit is near 0.65%.
PrP UTR inh: inhibition of PrP 5' UTR reporter expression; cell-based PrP 5' UTR mRNA reporter, plate reader; inhibition, % (concentration not given with the values); actives 0.35% (n = 340,000); AID 488862; in the data active = inhibition above about 52%
Vc quorum ag: induces V. cholerae light production without autoinducers | V. cholerae BH1578 lux reporter, luminescence, 6 h | actives 0.16% (n = 350,000) | activation, % at 18.7 µM; in the data active = activation mostly above about 9.7%, no sharp cut-off
Y pestis TopoI: Y. pestis Topo-I inhibition via cleavage products. Y. pestis Topo-I cleavage product accumulation, plate reader. actives 0.064% (n = 360,000). activity, % at 10 µM; in the data active = activity above about 50%, passing the limit was not always enough
TcdB inh: TcdB glycohydrolase inhibition | TcdB glycohydrolase enzymatic assay, plate reader | P18177 | inhibition, % at 9.99 µM | actives 0.24% (n = 350,000); in the data active = inhibition above about 10%
Mtb UGM inh: inhibitors of M. tuberculosis UDP-galactopyranose mutase. P9WIQ1. purified UGM, fluorescence polarization probe displacement. inhibition, % at 10 µM. actives 0.06% (n = 320,000); in the data active = inhibition above about 10%, passing the limit was not always enough
Target sequence (P9WIQ1 whole entry, looked up): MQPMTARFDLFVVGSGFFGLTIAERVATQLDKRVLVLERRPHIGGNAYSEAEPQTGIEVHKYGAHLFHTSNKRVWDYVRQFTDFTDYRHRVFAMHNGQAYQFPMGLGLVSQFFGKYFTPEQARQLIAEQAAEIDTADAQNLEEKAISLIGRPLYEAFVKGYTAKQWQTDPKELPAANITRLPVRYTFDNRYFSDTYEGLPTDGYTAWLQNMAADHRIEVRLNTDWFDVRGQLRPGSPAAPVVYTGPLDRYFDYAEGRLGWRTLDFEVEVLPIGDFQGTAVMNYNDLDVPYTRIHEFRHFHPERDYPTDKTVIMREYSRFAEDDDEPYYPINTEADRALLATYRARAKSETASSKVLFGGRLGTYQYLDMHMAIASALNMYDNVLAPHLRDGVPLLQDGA
A number is an active result.

What do the screens show for `COc1ccc(C(=O)Nc2c(-c3cccs3)c(=O)c3ccccc3n2C)cc1`?
PrP UTR inh: inactive; Vc quorum ag: inactive; Y pestis TopoI: inactive; TcdB inh: 11; Mtb UGM inh: inactive

How did CC(Sc1nccn1C)C(=O)c1c(N)n(C)c(=O)n(C)c1=O (stereo not given) do in these assays?
PrP UTR inh: inactive; Vc quorum ag: inactive; Y pestis TopoI: inactive; TcdB inh: 24; Mtb UGM inh: inactive

How did CCOc1cc(/C=N/O)ccc1OCc1ccc(C)cc1 do in these assays?
PrP UTR inh: inactive; Vc quorum ag: inactive; Y pestis TopoI: inactive; TcdB inh: 11; Mtb UGM inh: inactive

Results for CCC(C)NC(=O)CSc1nc2cc(S(=O)(=O)N3CCOCC3)ccc2n1CC (stereo not given) ?
PrP UTR inh: inactive; Vc quorum ag: inactive; Y pestis TopoI: inactive; TcdB inh: 11; Mtb UGM inh: inactive

What do the screens show for `CN(C)CCNc1ccc(CO)c2sc3ccc(O)cc3c(=O)c12`?
PrP UTR inh: inactive; Vc quorum ag: inactive; Y pestis TopoI: inactive; TcdB inh: 25

Results for C[C@@H]1CCCCO[C@@H](CN(C)C(=O)Nc2ccc(F)cc2)[C@H](C)CN([C@H](C)CO)C(=O)c2cc(NS(=O)(=O)c3cn(C)cn3)ccc2O1 ?
TcdB inh: inactive

How did CNC[C@@H]1Oc2ncc(-c3ccc(C)cc3)cc2C(=O)N([C@H](C)CO)C[C@H]1C do in these assays?
TcdB inh: inactive

Results for CCOc1ccc(S(=O)(=O)NCCC(=O)NCc2ccccn2)cc1 ?
PrP UTR inh: inactive; Vc quorum ag: inactive; Y pestis TopoI: inactive; TcdB inh: 11; Mtb UGM inh: inactive

What do the screens show for `C[C@H](CO)N1C[C@H](C)[C@H](CN(C)CC2CCCCC2)Oc2ccc(NS(=O)(=O)c3ccc(Cl)cc3)cc2CC1=O`?
TcdB inh: inactive

How did CCS(=O)(=O)N1CC2(C1)[C@@H](c1ccccc1)[C@@H](CO)N2Cc1ccccn1 do in these assays?
TcdB inh: inactive

How did O=C(Nc1nnc(C2CC2)s1)C1COc2ccccc2O1 (stereo not given) do in these assays?
PrP UTR inh: inactive; Vc quorum ag: inactive; Y pestis TopoI: inactive; Mtb UGM inh: inactive

What do the screens show for `Cc1ccc(SCCC(=O)N/N=C/c2cccnc2)cc1`?
PrP UTR inh: inactive; Vc quorum ag: inactive; Y pestis TopoI: inactive; TcdB inh: 10; Mtb UGM inh: inactive

How did Cc1cc2c(cc1S(=O)(=O)N(C)c1ccccc1)NC(=O)CO2 do in these assays?
PrP UTR inh: inactive; Vc quorum ag: inactive; Y pestis TopoI: inactive; TcdB inh: 21; Mtb UGM inh: inactive

How did O=C(c1ccccc1F)N1CC(=O)N2[C@H](C1)[C@@H](c1ccc(C#Cc3ccccc3)cc1)[C@@H]2CO do in these assays?
TcdB inh: inactive

What do the screens show for `CCOC(=O)N1CCN(c2ccnc3cc(Cl)ccc23)CC1`?
PrP UTR inh: inactive; Vc quorum ag: inactive; Y pestis TopoI: inactive; TcdB inh: inactive; Mtb UGM inh: inactive

How did COc1ccc(S(=O)(=O)NCc2ccco2)cc1C(=O)N1CCOCC1 do in these assays?
PrP UTR inh: inactive; Vc quorum ag: inactive; Y pestis TopoI: inactive; TcdB inh: inactive; Mtb UGM inh: inactive

What do the screens show for `CSc1ccc(/C=C/C(=O)OCC(=O)N2CCN(S(=O)(=O)c3ccc(C)cc3C)CC2)cc1`?
PrP UTR inh: inactive; Vc quorum ag: inactive; Y pestis TopoI: inactive; TcdB inh: inactive; Mtb UGM inh: inactive

How did CN(C)CC(=O)Nc1ccc2c(c1)[C@H]1C[C@H](CC(=O)NC3CCCCC3)O[C@@H](CO)[C@H]1O2 do in these assays?
TcdB inh: inactive

What do the screens show for `CC(=O)Nc1ccc(S(=O)(=O)N2CCCC(C(=O)O)C2)cc1` (stereo not given)?
PrP UTR inh: inactive; Vc quorum ag: inactive; Y pestis TopoI: inactive; TcdB inh: 18; Mtb UGM inh: inactive

What do the screens show for `CC(=O)N(C)C[C@H]1Oc2ncc(-c3cccc(F)c3)cc2C(=O)N([C@H](C)CO)C[C@H]1C`?
TcdB inh: inactive

Results for Cc1ccc(CN2C(=O)CN=C(c3ccccc3)c3ccccc32)cc1 ?
PrP UTR inh: inactive; Vc quorum ag: inactive; Y pestis TopoI: inactive; TcdB inh: 12; Mtb UGM inh: inactive

What do the screens show for `COc1cc2[nH]c(=S)n(NC(=O)c3ccccc3)c(=O)c2cc1OC`?
PrP UTR inh: inactive; Vc quorum ag: active; Y pestis TopoI: inactive

Results for COCC(=O)N1[C@@H](CO)[C@@H]2c3ccccc3N(C(=O)c3ccccc3F)C[C@@H]21 ?
TcdB inh: inactive

What do the screens show for `S=c1nc(-c2cccc(Cl)c2)[nH][nH]1`?
PrP UTR inh: inactive; Vc quorum ag: inactive; Y pestis TopoI: inactive; TcdB inh: 14; Mtb UGM inh: inactive

How did Cn1c(=O)[nH]c(=O)c2c1nc(N1CCNCC1)n2Cc1ccccc1Cl do in these assays?
PrP UTR inh: inactive; Vc quorum ag: inactive; Y pestis TopoI: inactive; TcdB inh: inactive; Mtb UGM inh: inactive

How did CC(=O)NCCNC(=O)C1Cc2c(-c3ccccc3Oc3ccccc3)ccnc2O1 (stereo not given) do in these assays?
Vc quorum ag: inactive; Y pestis TopoI: inactive; TcdB inh: inactive

What do the screens show for `COc1cc2nncc(SC)c2cc1OC`?
PrP UTR inh: inactive; Vc quorum ag: inactive; Y pestis TopoI: inactive; TcdB inh: 11

How did CCCC1C2CN(C(C)C)CC=C2C(C#N)=C(N)C1(C#N)C#N (stereo not given) do in these assays?
PrP UTR inh: inactive; Vc quorum ag: inactive; Y pestis TopoI: inactive; Mtb UGM inh: 13

Results for C[C@H]1CN([C@@H](C)CO)C(=O)c2cccc(NS(=O)(=O)c3ccc(F)cc3)c2O[C@@H]1CN(C)Cc1ccc(Cl)c(Cl)c1 ?
TcdB inh: inactive

What do the screens show for `O=C(C[C@@H]1C[C@@H]2c3cc(NC(=O)C4CCOCC4)ccc3O[C@@H]2[C@H](CO)O1)NCCc1ccccc1`?
TcdB inh: inactive

How did Cc1ccc(-c2ccc3c(c2)O[C@@H](CN(C)Cc2ccc(C(=O)O)cc2)[C@@H](C)CN([C@H](C)CO)S3(=O)=O)cc1 do in these assays?
TcdB inh: inactive

How did CN(C(=O)c1cccc(COc2ccc(Cl)cc2Cl)c1)c1ccccc1 do in these assays?
PrP UTR inh: inactive; Vc quorum ag: inactive; Y pestis TopoI: 51; Mtb UGM inh: inactive

What do the screens show for `O=C(c1ccccn1)N1CC[C@@H]2[C@H]1c1cc(C#Cc3ccccc3)ccc1N[C@@H]2CO`?
TcdB inh: inactive

What do the screens show for `CCCNC(=O)C1CC(=O)N(c2ccc(OCC)cc2)C1` (stereo not given)?
PrP UTR inh: inactive; Vc quorum ag: inactive; Y pestis TopoI: inactive; TcdB inh: 11; Mtb UGM inh: inactive

What do the screens show for `CCCN1C(=O)/C(=C\C=C2/Sc3ccccc3N2CCO)SC1=S`?
PrP UTR inh: inactive; Vc quorum ag: inactive; Y pestis TopoI: inactive; TcdB inh: inactive; Mtb UGM inh: inactive

What do the screens show for `O=c1cc(-c2ccc(O)cc2)oc2c1ccc1ccccc12`?
PrP UTR inh: inactive; Vc quorum ag: inactive; Y pestis TopoI: inactive; TcdB inh: inactive; Mtb UGM inh: inactive
